# Source: PubChem BioAssay AID2116 (The Scripps Research Institute Molecular Screening Center, 2009)
# Active and inactive are the calls of the source. The rule behind the calls is not given here.
# System: HEK Patch Clamp Assay
# Experiment: activators of mucolipin-3 and mucolipin-2 – cell-based, patch clamp, Fura-2 profiling panel (AID 2116)
# Details: HEK293 cells expressing TRPML3-YFP; patch clamp current at -80 mV
Structure (SMILES),current density,outcome
O=S(=O)(NC1CCCCC1N1CCOCC1)c1ccc(Cl)cc1 (stereo not given),-0.003 nA/pF,inactive; no effect on six other TRP channels
Cc1ccc(N2CCN(S(=O)(=O)N3CCCCC3)CC2)c(C)c1,-0.007 nA/pF,inactive; no effect on six other TRP channels
Cc1ccc(S(=O)(=O)Nc2ccccc2-c2ccccc2)cc1,-0.003 nA/pF,inactive; no effect on six other TRP channels
O=S(=O)(Nc1ccccc1N1CCOCC1)c1ccc(Cl)s1,-0.005 nA/pF,inactive; no effect on six other TRP channels
O=S(=O)(Nc1ccccc1N1CCCCC1)c1ccc(Cl)s1,-0.004 nA/pF,inactive; no effect on six other TRP channels
